MEKK3 PB1 HTS – modulators (inhibitors or enhancers) of MEK5 binding to human MEKK3 PB1 domain | AID 1529 | binding response (% of control), % at 10 µM | bead-based flow cytometry, Alexa488-MEK5 binding to MEKK3; actives lie on both sides; 0 = blocked by unlabeled MEK5, 100 = vehicle | 1.4% of 290,000 active | Q99759;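 active = binding response more than 3 SD above or below the average of its plate-row segment, actives on both sides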;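 note: Alexa488 bead fluorescence after subtracting the streptavidin-only scavenger bead signal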
B2AR ag – agonists of human beta-2 adrenergic receptor inducing internalization. P07550. Am2.2-beta2AR cells, FAP receptor internalization, flow cytometry. response, % (no concentration beside the values). 0.43% of 340,000 active. AID 504454;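 active = response above a set limit, near 3 SD of response in nonfluorescent compounds, cut at about 42% in these data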
Target sequence (P07550 whole entry, looked up): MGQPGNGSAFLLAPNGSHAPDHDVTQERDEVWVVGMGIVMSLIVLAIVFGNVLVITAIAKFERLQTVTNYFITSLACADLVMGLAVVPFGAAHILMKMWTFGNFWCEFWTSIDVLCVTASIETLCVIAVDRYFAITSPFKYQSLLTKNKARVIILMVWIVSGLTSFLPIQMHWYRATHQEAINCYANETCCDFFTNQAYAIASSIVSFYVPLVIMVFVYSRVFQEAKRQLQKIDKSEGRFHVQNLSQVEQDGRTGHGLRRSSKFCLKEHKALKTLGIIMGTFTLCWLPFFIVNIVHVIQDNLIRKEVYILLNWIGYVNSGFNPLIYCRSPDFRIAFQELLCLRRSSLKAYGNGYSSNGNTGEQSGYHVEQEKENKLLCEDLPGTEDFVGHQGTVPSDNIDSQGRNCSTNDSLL
MEKK2 WT-MEK5 – raises or lowers MEK5 binding to wildtype human MEKK2 PB1 domain; 1.1% of 290,000 active; bead flow cytometry, Alexa488-MEK5 binding to MEKK2 WT; actives lie on both sides; Q9Y2U5; binding response (% of control), % at 10 µM; in the data active = binding response below about 67% or above about 130%
MEKK2 mut-MEK5 – signal of MEK5 binding to mutant human MEKK2 PB1 domain. AID 1530. 0.35% of 290,000 active. bead flow cytometry, Alexa488-MEK5 binding to MEKK2 mutant. percent response, % at 10 µM; in the data active = percent response above about 24%, passing the limit was not always enough
GRK2 inh – inhibitors of human GRK2 displacing RNA aptamer. P25098. bead flow cytometry, FAM-aptamer displacement from GRK2. inhibition of aptamer binding, % at 10 µM. 0.59% of 330,000 active. AID 488847;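 active = inhibition of aptamer binding above 40%, roughly 3 SD of noise, on plates passing a quality check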;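 note: median bead fluorescence of bound FAM aptamer so fluorescent compounds give negative values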
Numbers without * were called inactive; . = no result shown; [ ] = dose if it differs, or a comment. Sampled rows, rich in hits. Any-hit rate of the full collection: about 2.9%.

SMILES	MEKK3 PB1 HTS	B2AR ag	MEKK2 WT-MEK5	MEKK2 mut-MEK5	GRK2 inh
COc1ccc(CCN(C)C(=O)c2c(C)nn(CC(C)C)c2Cl)cc1OC	55.0*[inhibitor]	-6.0	44.0*[inhibitor]	-39.0	0.0
CC(=O)/C(N=Nc1nc2c([nH]1)c(=O)n(C)c(=O)n2C)=C(\C)O	101.0	-1.8	100.0	-1.0	3.0
COc1ccccc1NC(=O)c1ccc(Br)c(S(=O)(=O)N2CCCC2)c1	102.0	7.0	104.0	6.0	1.0
C#CCOCCOCCOCCNc1nc(N2CCN(C(=O)[C@H](CCCCN)n3cc(CCCC)nn3)CC2)nc(N2CCN(C(=O)[C@H](Cc3ccc(O)cc3)n3cc(CCO)nn3)CC2)n1	99.0	-2.0	135.0	3.0	47.0*
CCc1ccc(NC(=O)c2cccc(C(=O)Nc3ccc(CC)cc3)n2)cc1	0.0*[inhibitor]	7.6	-9.0*[inhibitor]	-28.0	0.0
CC(C)[C@H]1COCCS(=O)(=O)N1Cc1ccccc1-c1ccc(C(C)(C)C)cc1	.	10.7	.	.	0.0
COCCNC(=O)c1noc2c1CCc1cc(OC)ccc1-2	96.0	-3.6	103.0	2.0	0.0
CN1CCN(NC(=O)c2ccc(Br)s2)CC1	91.0	-0.6	84.0	-19.0	0.0
CCc1cc2c(COC(=O)c3cccc(S(C)(=O)=O)c3)cc(=O)oc2cc1O	99.0	61.1*	101.0	-1.0	0.0
COc1ccccc1NS(=O)(=O)c1cccc(NC(=O)CCNC(=O)c2ccccc2OC)c1	.	12.5	.	.	0.0
c1ccc(-c2nnc(SCc3nc4ccccc4[nH]3)n2Cc2ccco2)nc1	98.0	-8.7	100.0	7.0	0.0
CCn1nc(C)c(CN2CCC(C(=O)Nc3cccc(-c4cccc(Cl)c4)c3)CC2)c1C	100.0	11.6	146.0*	12.0	0.0
Clc1nc2ccccc2cc1/C=N/Nc1nc2ccccc2[nH]1	156.0*	-3.1	115.0	0.0	0.0
N#C/C(C(=O)c1ccccc1)=C1/SC=C(N)N1c1ccccc1	2.0*[inhibitor]	.	4.0*[inhibitor]	-30.0	.
O=C(C[C@H]1C[C@H](C(=O)N2CCCCC2)[C@@]2(CCc3ccccc3)c3[nH]c4cc(-c5ccco5)ccc4c3CCN2C1=O)NCCN1CCOCC1	.	42.5*	.	.	0.0
S=C(NCCSCc1ccc(Cl)c(Cl)c1)Nc1ccccc1	116.0	47.4*	132.0	9.0	2.0
COc1ccc(NC(=O)Nc2nnc(C(C)(C)C)s2)cc1	108.0	-3.4	-4.0*	6.0	0.0
Cc1cccc(NCc2ccc(Br)cc2)n1	105.0	4.8	111.0	11.0	7.0
Cc1ccc(C(C)C)cc1NC(=O)Nc1ccc([N+](=O)[O-])cc1	112.0	15.1	157.0*	25.0*	1.0
CCOC(=O)Cc1csc(NC(=O)c2c(O)c3c(n(CC(C)C)c2=O)CCCC3)n1	100.0	-3.3	-3.0*	2.0	1.0
COc1ccc(/C=N/NC(=O)c2cccc3ccccc23)c(OC)c1OC	.	-4.2	.	.	1.0
OCCCNCc1ccc(N(c2ccccc2)c2ccccc2)cc1	105.0	10.4	141.0*	33.0*	0.0
Cc1ccc(N/C=C/C(=O)c2cccs2)cc1C	97.0	6.0	94.0	-6.0	0.0
Cc1cc(C)nc(SCC(=O)N2CCCCC2)n1	91.0	1.9	-2.0*	14.0	1.0
CCOc1ccccc1NC(=O)CSc1nnc2ccc(-c3cccnc3)nn12	66.0	-13.3	74.0	-28.0	0.0

Compound activity as filed in PubChem.
